LDHA block: qHTS assay for inhibitors of human lactate dehydrogenase; L-lactate dehydrogenase A chain (Homo sapiens), P00338; purified LDHA, NADH/diaphorase-resazurin fluorescence; hits give low values; activity change, % (values are at about 110 or 230 µM); 480,000 tested, 0.15% active; AID 1347041, 2019; in the data active means activity change below about -30%; inconclusive means mostly about -25% to -30%;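 further: plate controls were DMSO wells for no effect and wells without enzyme for full effect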
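Remaining NADH was detected by diaphorase (0.133 mg/mL) converting 37 µM resazurin to fluorescent resorufin, read at 0 and 20 minutes. The preceding 5-minute room-temperature reaction used 2 nM LDHA, 0.2 mM sodium pyruvate and 0.06 mM NADH at pH 7.4.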
p53 reactivator: qHTS assay for re-activators of p53 using a Luc reporter; H1299 p53-A138V BP100-luciferase reporter, luminescence, 24 h; Potency, µM (titrated, usually from 92.2 µM), for the others: at the highest dose activity change, positive = activation, usual class: activators; 320,000 tested, 0.063% active; further: potency means the concentration at half of the fitted maximal effect; % of control where 0% means no effect; nearly all actives have a fitted effect of over 45% in size
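H1299 (p53-null), stable ts p53-A138V + BP100-Luc; 1000 cells/well, Opti-MEM/10% FBS; cpd 4 pt, 1:5; 24 h, 37 deg C, 5% CO2; detection reagent 10 min RT; luminescence.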
RGS4 inh: Inhibitors of Regulator of G Protein Signaling (RGS) 4: qHTS; Regulator of G-protein signaling 4 (Homo sapiens), P49798; Transcreener GDP fluorescence polarization, RGS4-accelerated GTP hydrolysis; Potency, µM (series often up to 114 µM), without a hit: at the top dose activity change, negative = inhibition, actives largely listed as inhibitors; 390,000 tested, 0.039% active; further: potency means the concentration at half of the fitted maximal effect; on the % scale 0 is the no-effect control and ±100 the full control effect; nearly all actives have a fitted effect of over 75% in size
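MLSMR compounds (23 nl, pin-transferred) preincubated 10 min at room temperature with a 500nM (2x) first reagent, then RGS4 at 900nM (2x) plus Transcreener GDP mix added; fluorescence polarization (620/688 nm) read before and after 90 min at 30 °C.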
BRCA1 expr up: qHTS Assay to Identify Small Molecule Activators of BRCA1 Expression. MCF7-BRCA1-FFLuc reporter, luminescence, 48 h; response scale: scaled: vehicle 0%, 10 µM genistein 100%. Potency, µM (top dose mostly 46.1 µM), inactives show top-dose activation, usual class: activators. 380,000 tested, 1.1% active; further: potency means the concentration at half of the fitted maximal effect; nearly all actives have a fitted effect of over 80% in size
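48 h compound treatment of MCF7-BRCA1-FFLuc cells (phenol-red free MEM, 37 °C), then 15 min with luciferase substrate and luminescence imaging.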
PTHR1 agonist: qHTS for PTHR1 Agonists: Primary Screen | Parathyroid hormone/parathyroid hormone-related peptide receptor (Homo sapiens), Q03431 | HEK293 GP2 PTHR1 cells, GloSensor cAMP luminescence, 1 h | Potency, µM (doses to about 115 µM), inactives show at the highest dose activation, hits mostly activators | 410,000 tested, 0.075% active; further: potency means the concentration at half of the fitted maximal effect; nearly all actives have a fitted effect of over 55% in size
Target sequence (Q03431 whole entry, looked up): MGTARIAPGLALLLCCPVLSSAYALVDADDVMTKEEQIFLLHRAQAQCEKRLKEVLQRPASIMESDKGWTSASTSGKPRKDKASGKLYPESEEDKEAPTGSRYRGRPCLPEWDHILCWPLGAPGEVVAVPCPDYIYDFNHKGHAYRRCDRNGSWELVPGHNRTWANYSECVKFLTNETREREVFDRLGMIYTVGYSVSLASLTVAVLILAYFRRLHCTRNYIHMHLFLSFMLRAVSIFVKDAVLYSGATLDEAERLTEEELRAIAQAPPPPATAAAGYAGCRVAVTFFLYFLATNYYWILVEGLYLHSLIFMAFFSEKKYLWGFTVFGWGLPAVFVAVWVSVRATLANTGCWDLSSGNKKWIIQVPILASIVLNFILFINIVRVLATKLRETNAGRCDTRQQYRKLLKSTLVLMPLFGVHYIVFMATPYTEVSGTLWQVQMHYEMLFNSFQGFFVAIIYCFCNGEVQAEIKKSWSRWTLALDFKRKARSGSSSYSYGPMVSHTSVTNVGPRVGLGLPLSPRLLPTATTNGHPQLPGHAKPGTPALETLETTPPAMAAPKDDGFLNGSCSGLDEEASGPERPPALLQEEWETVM
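HEK-293-derived GP2 cells expressing PTHR1 and a GloSensor cAMP reporter, 3,000/well, plated overnight, given luciferin plus IBMX (each 0.5 mM as added) for 1 h at 37 °C, then compound for 1 h at 37 °C. Luminescence was read after 15 min at room temperature.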
Starred values were filed as active, the others as inactive; i = inactive; ? = inconclusive; / = not tested or not shown; ! = repeats disagree; [ ] = dose if it differs, or a comment. Most compounds without a hit are left out; they make up all but 1.1% or so of the library. Unless noted, the call rests on the fitted dose curve; in most records, active means well fitted curve in the direction sought with a large enough effect; inconclusive means small, poorly fitted or top-dose-only effect, or another doubt; inactive means no such curve, though single readings can be large; an effect the other way counts as inactive or inconclusive.

SMILES	LDHA block	p53 reactivator	RGS4 inh	BRCA1 expr up	PTHR1 agonist
CSc1ncc(-c2ccc(Cl)cc2)[nH]1	-15	8%	-1%	10µM*	-13%
CSc1ccc(/C=N/Nc2ccc(F)cc2F)cc1	12	/	/	/	/
Cc1cc(NC(=O)CSc2nc3ccsc3c(=O)n2Cc2ccccn2)n[nH]1	-6	11%	34%	5.6µM*	-9%[57.5 µM]
COc1ccc(Cc2nc3ccc(C(=O)N4CCCC4)cc3o2)cc1	-9	?	18%	6.3µM*	-37%
CC1CC(C)CN(C(=O)c2ccc3ccccc3c2)C1 (configuration not stated)	-9	12%	20%	14%	-30%
CN(C)C(=O)CNC(=O)c1cc2occc2n1Cc1ccc(Cl)cc1	1	/	/	/	/
Cc1nn(CCOc2ccccc2)c(=O)n1-c1c(F)cccc1F	-4	?	10%	5.6µM*	-43%[57.5 µM]
COc1cc(/C=C(/C#N)C(=O)C(C)C)cc(Br)c1O	-7	/	/	/	/
O=C1C(=Cc2cn(-c3ccccc3)nc2-c2ccc(OCc3ccc(Cl)cc3)cc2)SC(=S)N1CCS(=O)(=O)O	-24	/	/	-36%	24%
CCc1ccc(-c2csc(NC(=O)Oc3ccccc3)n2)cc1	-4	14µM*	-8%	7.9µM*	-24%
CC1CCCC(NC(=O)c2ccc3c(c2)OCCO3)C1C (configuration not stated)	-3	?	8%	7.1µM*	-33%
O=C(CSc1ncccn1)Nc1ccc2c(c1)OCO2	-1	17%	-9%	50%	i
COc1cccc2cc(-c3cn4ccc(C)cc4n3)c(=O)oc12	0	/	-32%	7.1µM*	-23%[57.5 µM]
c1ccc(-c2noc(CC3CCCCC3)n2)nc1	-6	2%	-3%	7.1µM*	-6%
COc1ccc(-n2nc(C(=O)NCC(=O)N3CCN(c4ccccc4F)CC3)c3ccccc3c2=O)cc1OC	-2	2%	-7%	8.9µM*	-5%
COc1cccc(NC(=O)NCc2ccccc2Cl)c1	-10	/	6%	13µM*	-9%
S=C(NCCc1ccccc1)NC1CCCC1	0	/	/	/	/
O=C(Nc1ccc(C2=NCCN2)cc1)c1ccc(C(=O)Nc2ccc(C3=NCCN3)cc2)c(Cl)c1	-33*	-4%	-32%	-6%	i
OCCN1CCN(C(=S)Nc2cccc(C(F)(F)F)c2)CC1	-33*!	-3%	-6%	-5%	i
CN1C(=O)C2(CC(=O)Nc3c2sc(C(=O)O)c3-c2ccccc2)c2ccccc21 (configuration not stated)	-5	/	/	/	/
C/C(=N\NC(=O)c1ccc(F)cc1)c1ccc(NC(=O)Cc2ccccc2)cc1	0	?	-7%	65%	2%
Cc1cc2c(s1)CCc1cc(C(=O)NC3CCCC3)sc1-2	-21	/	/	/	/
O=C1Nc2ccccc2CCC1n1nc(-c2ccc(Cl)cc2)ccc1=O (configuration not stated)	-3	/	/	/	/
Cc1cccc(OCCOc2ccc3ccc(=O)oc3c2)c1	11	/	/	/	/
O=C1C(=Cc2cn(-c3ccccc3)nc2-c2ccc(OCc3ccccc3F)cc2)SC(=S)N1CCS(=O)(=O)O	-34*	/	/	-48%	-22%
SMILES	LDHA block	p53 reactivator	RGS4 inh	BRCA1 expr up	PTHR1 agonist
CN(C)S(=O)(=O)c1cccc(NC(=O)COC(=O)c2cc3ccccc3oc2=O)c1	-5	20%	17%	10µM*	i
COc1ccc(C2CC(=O)Nc3c2c(=O)[nH]c2ncnn32)cc1OC (configuration not stated)	5	/	/	/	/
Cc1oc(-c2cccc(Cl)c2)nc1CNC(=O)Nc1ccccc1Cl	8	/	/	/	/
COc1ccc(C2CC2/C(=N/O)c2ccccc2)cc1 (configuration not stated)	-9	20%	?	11µM*	i
CCOc1cc(/C=C/c2ncc(C(=O)O)s2)cc(Br)c1OC	-8	/	/	/	/
O=c1oc2ccc(Cl)cc2cc1-c1nnc(Nc2cccc(C(F)(F)F)c2)s1	-14	12%	12%	-4%	-18%
c1ccc(-c2ccc(OCCCn3cncn3)cc2)cc1	-10	24%	3%[11.4 µM]	11µM*	-31%[57.5 µM]
Cc1cccc(C(=O)OCC(=O)c2ccc3c(c2)OCCO3)c1O	-4	?	-11%	6.3µM*	-44%
c1ccn(-c2ccc(-c3ccn[nH]3)cc2)c1	-14	?	13%[56.9 µM]	5µM*	-9%
Cc1snc(SCC(=O)c2ccc(F)cc2)c1C#N	-5	22%	-6%	8.9µM*	-34%
CCOC(=O)Nc1nc2ccccc2s1	1	?	2%[56.9 µM]	5.6µM*	i
CCN(CC)c1ccc(/C=N/N2CCN(Cc3ccccc3)CC2)c(O)c1	22	3%	2%	-30%	-25%
Cc1c(C(=O)C(=O)N(C)Cc2ccccc2)c2ccccc2n1C	1	/	/	/	/
Brc1ccc(-c2nnc(Cc3ccccc3)o2)cc1	0	10%	16%	11µM*	-39%
O=C(COC(=O)c1cc2ccccc2oc1=O)NCC1CCCCC1	-24	/	/	/	/
Cc1ccc(-c2cc3ccccn3c2C=O)cc1C	-20	/	/	/	/
O=C(NCCc1ccc(Cl)cc1)c1ccc2c(=O)n(-c3ccccc3)c(=O)[nH]c2c1	0	/	/	/	/
Cc1cc(C)cc(NC(=O)N2CCc3ccccc3C2)c1	-2	10%	1%	?	-22%
Cc1csc(SCC(=O)Nc2nc3ccccc3s2)n1	-9	?	-18%	2.8µM*	-17%[57.5 µM]
CC1CCN(C(=O)CSc2nnc3c(n2)[nH]c2ccc(F)cc23)CC1	-5	3%	-4%	-21%	-17%
Clc1ccc(-c2nnc(N3CCOCC3)o2)cc1	0	17%	0%	4µM*	i
C[C@H]1CCC(=O)N(CCSc2ccc(Br)cc2)CC1	2	?	-4%	?	-87%
COC(=O)N/N=C\c1ccccc1OC/C=C/c1ccccc1	-1	?	9%	11µM*	i
Clc1ccc(OCc2nnc(-c3ccccc3Br)o2)c(Cl)c1	-8	?	19%	3.2µM*	-13%[57.5 µM]
CC[n+]1ccc(C[n+]2ccccc2)c2ccccc21	-40*	-4%	?	-7%	i
COc1cc(OC)cc(C(=O)Nc2nc3ccc(S(C)(=O)=O)cc3s2)c1	-4	6%	-15%	5.6µM*	-21%
CCCn1nc(C(=O)N(C)C(C)c2ccc(F)c(F)c2)c2ccccc2c1=O (configuration not stated)	-7	/	/	/	/
CCOc1ccc(Cl)cc1CNCc1cccnc1	-2	/	/	/	/
Fc1ccc(N/N=C/c2ccncc2)c(F)c1	-3	?	0%	14µM*	-16%
Cc1ccc(C)c(NC(=O)c2ccc3c(=O)n4c(nc3c2)CCC4)c1	-3	?	-10%	4.5µM*	-19%

Screening results as filed in PubChem BioAssay.
